RPL19A TOR yeast – RPL19A-GFP expression modulators in yeast, primary screen, cell-based, S. cerevisiae, multiplex flow cytometry, MLPCN. S. cerevisiae RPL19A-GFP strain, 3 h; hits give low values. percent response vs DMSO, % at 10 µM. hit rate 0.3% among 330,000. AID 2025, 2009;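 active means percent response vs DMSO below 50%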;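 further: median channel GFP fluorescence of the barcoded RPL19A-GFP strain; ratio of sample median GFP to plate DMSO average so 100% = DMSO; lower means less RPL19A-GFP as with rapamycin TOR inhibition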
MEP2 TOR yeast – modulators of MEP2-GFP levels in yeast, primary screen, S. cerevisiae, multiplex flow cytometry, MLPCN library | S. cerevisiae MEP2-GFP strain, 3 h; 100% = DMSO control level | GFP response vs DMSO, % at 10 µM | hit rate 0.51% among 330,000 | AID 2016, 2009;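 active means GFP response versus DMSO above a set limit, roughly screen mean plus 3 SD, cut at about 180% in these data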;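 further: median GFP fluorescence of the barcode-gated MEP2-GFP cells per well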
LAP4-GFP MLPCN – modulators of LAP4-GFP expression in yeast, primary screen, S. cerevisiae, multiplex flow cytometry, MLPCN library | GFP response vs DMSO, % at 10 µM | hit rate 0.34% among 320,000 | 3 h; median GFP as percent of DMSO wells | AID 2023, 2009;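 active means GFP response vs DMSO above a set limit, about the screen mean plus 3 SD, cut at about 150% in these data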
CIT2 TOR yeast – modulators of CIT2-GFP expression in yeast, primary screen, S. cerevisiae, GFP fusion, multiplex flow cytometry, MLPCN library; hit rate 0.065% among 320,000; AID 2029, 2009; GFP response vs DMSO, % at 10 µM; S. cerevisiae CIT2-GFP strain, 3 h; 100 means same as DMSO wells;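 active means GFP response relative to DMSO above a set limit, near the screen mean plus 3 SD, cut at about 150% in these data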;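 further: ratio of well median GFP fluorescence to mean of DMSO wells on the plate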
AGP1 TOR yeast – modulators of AGP1-GFP expression in yeast TOR pathway, primary screen, cell-based, multiplex flow cytometry, S. cerevisiae, MLPCN library; hit rate 0.02% among 320,000; GFP response vs DMSO, % at 10 µM; 3 h; GFP as percent of DMSO wells;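 active means GFP response relative to DMSO above a set limit, near screen average plus 3 SD, cut at about 150% in these data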;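 further: median GFP channel fluorescence of the gated AGP1 strain per well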
LAP4-GFP pick2 – LAP4-GFP expression modulators in yeast, confirmation, cell-based, second cherry pick, flow cytometry; hit rate 20% among 590; GFP response vs DMSO, % at 10 µM; AID 2621, 2010; S. cerevisiae LAP4-GFP strain, 3 h; shares compounds with LAP4-GFP MLPCN;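 active means GFP signal as percent of the solvent control above about 150%, meaning raised reporter expression, limit read from the data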;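 further: ratio of well median GFP fluorescence to plate DMSO mean so 100% = DMSO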
MEP2-GFP pick2 – modulators of MEP2-GFP levels in yeast, confirmation, S. cerevisiae, flow cytometry GFP, second cherry picks; shares compounds with LAP4-GFP MLPCN; S. cerevisiae MEP2-GFP strain, 3 h; GFP response vs DMSO, % at 10 µM; hit rate 10% among 590; AID 2622, 2010;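 active means GFP signal above 150% of the solvent control wells, that is a rise of more than half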;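 further: median channel GFP fluorescence of all gated yeast cells per well; ratio of median GFP to plate DMSO average so 100% = DMSO level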
RPL19A-GFP pick2 – RPL19A-GFP modulators in TOR pathway yeast, confirmation, cell-based, S. cerevisiae, flow cytometry, second cherry pick. shares compounds with LAP4-GFP MLPCN. S. cerevisiae RPL19A-GFP strain, 3 h; hits give low values; 100% means same as DMSO wells. GFP response vs DMSO, % at 10 µM. hit rate 3% among 590. AID 2623, 2010;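 active means under 65% GFP response relative to DMSO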;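 further: median GFP channel fluorescence per well over the all cells gate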
CIT2-GFP pick2 – modulators of CIT2-GFP expression in yeast, confirmation, flow cytometry, second cherry pick, single plex; S. cerevisiae CIT2-GFP strain, 3 h; DMSO control wells read 100%; AID 2624, 2010; shares compounds with LAP4-GFP MLPCN; hit rate 8% among 590; GFP response vs DMSO, % at 10 µM;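 active means GFP response vs DMSO above about 150%, limit read from the data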;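 further: median green fluorescence per well over all gated yeast cells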
AGP1-GFP pick2 – AGP1-GFP expression modulators, hit retest, confirmation, cell-based, flow cytometry, S. cerevisiae, cherry pick set 2; shares compounds with LAP4-GFP MLPCN; S. cerevisiae AGP1-GFP strain, 3 h; percent response vs DMSO, % at 10 µM; 590 tested, under 10 active;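 active means over 150 percent of DMSO response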;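 further: median GFP channel fluorescence over all cells without mother daughter split; sample median GFP divided by mean DMSO control so 100% equals DMSO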
Yeast autofluor – compound autofluorescence in yeast s288c, dose response, artefact control for yeast TOR pathway GFP screen, s288c strain; shares compounds with LAP4-GFP MLPCN; S. cerevisiae s288c, 520 nm autofluorescence, flow cytometry, 3 h; hits give high values; zero means same as solvent-only cells; fluorescence change (kMESF span) at 33 µM; 610 tested, under 10 active; AID 2757, 2010;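 active means fluorescence span over the dose series, or activity score, above about 33, limit read from the data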
Numbers without * were called inactive; . = no result given. Hits are enriched below; roughly 0.89% of the tested compounds scored in any of these assays.

SMILES	RPL19A TOR yeast	MEP2 TOR yeast	LAP4-GFP MLPCN	CIT2 TOR yeast	AGP1 TOR yeast	Yeast autofluor	others
O=C1c2ccccc2CCc2ccc(Br)cc21	96	89	98	97	98	.
CSc1cccc(NC(N)=S)c1	98	107	109	97	102	.
N#Cc1cc([N+](=O)[O-])c(-n2nnc3ccccc32)c([N+](=O)[O-])c1	87	93	206*	85	93	-0.2
Cc1cc(C)c(S(=O)(=O)N2CCC(C(=O)NCc3ccc(Cl)cc3Cl)CC2)c(C)c1	94	114	151*	78	114	0.2	LAP4-GFP pick2=152*;MEP2-GFP pick2=113;RPL19A-GFP pick2=101;CIT2-GFP pick2=120;AGP1-GFP pick2=107
O=C1C=CC(=O)N1c1ccc(Sc2ccc([N+](=O)[O-])cc2)cc1	85	102	162*	85	69	3
CC(Oc1ccc2c3c(c(=O)oc2c1)CCC3)C(=O)NCCCn1ccnc1 (configuration not stated)	92	95	88	100	95	.
COc1ccccc1N=Nc1ccc(O)c2ncccc12	98	118	249*	149	92	1.2
CN(C)c1ccc(N=Cc2nc(-c3ccccc3)oc2OC(=O)c2cccc(Cl)c2)cc1	105	99	95	105	103	0.71
O=C(NCC(=O)N1CCN(c2ccccc2)CC1)c1ccccc1	103	102	93	104	100	.
O=C(NC1CCN(Cc2ccccc2)CC1)c1cn(-c2ccccc2)nc1-c1cccnc1	102	102	111	96	109	.
C=CCN(c1ccccc1)S(=O)(=O)c1cccc(C(=O)Nc2cccc(C)n2)c1	93	96	104	85	97	.
Cc1cc(C)c(C(=O)Nn2c(C)nc3ccccc3c2=O)cc1C	107	98	110	93	95	.
O=C(C#Cc1cccc([N+](=O)[O-])c1)c1ccccc1	88	103	171*	82	93	0.71
Cc1ccc(NS(=O)(=O)c2ccc(C(=O)N3CCN(S(=O)(=O)c4ccccc4)CC3)cc2)cc1	100	96	97	102	102	.
C=C(C)C(=O)Oc1ccc(N2C(=O)[C@@H]3C4C=CC(C4)[C@@H]3C2=O)cc1	102	95	98	98	101	.
CC(CCN1CCC(n2nccc2NC(=O)c2ccccc2Cl)CC1)c1ccccc1 (configuration not stated)	102	98	100	101	109	.
COc1ccccc1OCCCc1c(C)n[nH]c1C	117	119	190*	100	58	2
O=C1C=CC(=O)N1c1ccc(O)cc1	90	85	185*	92	94	3
CN(C)/C=C/C(=O)c1cnc(-c2ccc(Cl)cc2)s1	94	102	105	92	32	.
CC(=O)Oc1ccc2c(c1)Oc1cc(OC(C)=O)ccc1C21OC(=O)c2ccccc21	109	230*	206*	164*	111	.	LAP4-GFP pick2=148;MEP2-GFP pick2=175*;RPL19A-GFP pick2=222;CIT2-GFP pick2=403*;AGP1-GFP pick2=119
CCc1noc(C)c1C(=O)Nc1nc2c(F)cc(F)cc2s1	86	95	163*	66	84	.	LAP4-GFP pick2=122;MEP2-GFP pick2=111;RPL19A-GFP pick2=93;CIT2-GFP pick2=87;AGP1-GFP pick2=90
O=C(COC(=O)c1ccccc1C(=O)OCC(=O)NCCc1c[nH]c2ccccc12)NCCc1c[nH]c2ccccc12	97	95	155*	131	96	.	LAP4-GFP pick2=102;MEP2-GFP pick2=98;RPL19A-GFP pick2=97;CIT2-GFP pick2=102;AGP1-GFP pick2=99
Cc1ccc(S(=O)(=O)C2(C(=O)N3CCN(c4ccccc4F)CC3)CC2)cc1	97	96	91	99	96	.
CCOC(=O)CNC(=O)CSc1nnc(CCc2nc3ccccc3[nH]2)n1C	107	96	107	102	105	.
Cc1cccc(C(=O)O/N=C(\N)c2cccc([N+](=O)[O-])c2)c1	97	99	113	98	91	.
SMILES	RPL19A TOR yeast	MEP2 TOR yeast	LAP4-GFP MLPCN	CIT2 TOR yeast	AGP1 TOR yeast	Yeast autofluor	others
Cc1ccc(-c2n[nH]c(=S)nc2-c2ccc(C)cc2)cc1	101	108	101	97	96	.
Cc1ccc(C(=O)NCCC(=O)N2CCC3(CC2)NCCc2[nH]cnc23)cc1C	95	102	97	96	97	.
CCOc1ccc(CNc2ccc(S(N)(=O)=O)cc2)cc1	99	98	98	88	95	.
CCS(=O)(=O)Nc1cccc(-c2ccc3nnc(-c4cccnc4)n3n2)c1	79	88	171*	101	120	.	LAP4-GFP pick2=99;MEP2-GFP pick2=103;RPL19A-GFP pick2=100;CIT2-GFP pick2=102;AGP1-GFP pick2=100
O=C(NC(=S)NNC(=O)[C@H]1C[C@@H]1c1ccccc1)c1cccc(F)c1	89	101	153*	96	102	1.3
CC1CCCCC12NC(=O)N(CC(=O)OCc1cccc(F)c1)C2=O (configuration not stated)	99	102	102	94	99	.
CN(Cc1cnc2nc(N)nc(N)c2n1)c1ccc(C(=O)N[C@@H](CCC(=O)O)C(=O)O)cc1	84	90	233*	58	97	0.51	LAP4-GFP pick2=273*;MEP2-GFP pick2=128;RPL19A-GFP pick2=93;CIT2-GFP pick2=93;AGP1-GFP pick2=127
Cc1c(C)c2ccc(Oc3ccc([N+](=O)[O-])cc3C(F)(F)F)c(C)c2oc1=O	101	106	101	92	102	0.1	LAP4-GFP pick2=101;MEP2-GFP pick2=105;RPL19A-GFP pick2=103;CIT2-GFP pick2=103;AGP1-GFP pick2=100
CC(C)c1nc(SCC(=O)NC2CCCC2)c2c(=O)n(C)c(=O)n(C)c2n1	99	105	108	96	101	.
